Hits are enriched below; roughly 8.3% of the tested compounds scored in any of these assays.
Marburg entry inh – Marburg virus entry inhibition | Marburg virus pseudotyped entry inhibition, cell reporter | Potency, µM (series often up to 37.8 µM), for the others: at the top dose activity change, negative = inhibition, hits mostly inhibitors | 300,000 tested, 1.8% active | AID 540276; calls by dose curve; tested in HEK293 cells; also: potency is read from the fitted curve at half-maximal effect
FBPA Giardia inh – inhibitors of Giardia lamblia fructose-1,6-bisphosphate aldolase; 290,000 tested, 0.71% active; Potency, µM (top dose mostly 59.6 µM), without a hit: at the top dose activity, negative = inhibition, most hits filed as inhibitors; purified Giardia FBPA; A8B2U2; also: potency is read from the fitted curve at half-maximal effect; nearly all actives have a fitted effect of over 55% in size
Target sequence (A8B2U2 whole entry, looked up): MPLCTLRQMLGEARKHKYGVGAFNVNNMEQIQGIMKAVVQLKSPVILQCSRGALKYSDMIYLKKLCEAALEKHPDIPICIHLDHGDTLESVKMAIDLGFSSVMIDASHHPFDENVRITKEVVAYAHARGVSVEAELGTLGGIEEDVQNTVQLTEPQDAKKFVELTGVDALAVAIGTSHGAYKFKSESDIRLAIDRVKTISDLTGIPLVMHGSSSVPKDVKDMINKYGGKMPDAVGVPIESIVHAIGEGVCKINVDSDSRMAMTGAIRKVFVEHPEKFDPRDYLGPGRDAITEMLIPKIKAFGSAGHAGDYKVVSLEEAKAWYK
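40 nM FBPA preincubated 10 min at RT with compound (up to 57.5 uM final), then substrate plus GAPDH/TPI/NAD/arsenate coupling and diaphorase/resazurin added. Fluorescence read after 20 min at RT, 525/598 nm.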
HCV inh – HCV inhibition; AID 651820; 340,000 tested, 3.4% active; Huh7.5.1 HCVcc-Cre infection, luciferase reporter, 44 h; Potency, µM (series often up to 41.8 µM), for inactives: at the top dose activity change, negative = inhibition, most hits filed as inhibitors; also: potency is read from the fitted curve at half-maximal effect
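Seed cells (1,000/well) for 4 h; treat with compound and infect with HCVcc-Cre, moi about 0.5. Incubate 44 h, then detect luciferase activity.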
FMDV antiviral – foot and mouth disease virus antiviral activity; 410,000 tested, 1.2% active; FMDV antiviral cell-based qHTS; Potency, µM (top dose mostly 57.9 µM), for the others: at the top dose activity change, negative = inhibition, hits mostly inhibitors; AID 1159524; calls by dose curve; tested in HEK293T cells; also: read-out not given here; potency is read from the fitted curve at half-maximal effect; nearly all actives have a fitted effect of over 45% in size
HCMV inh – inhibitors of human cytomegalovirus. HFF cells, HCMV-luciferase reporter, 72 h; active compounds read low. 410,000 tested, 4.5% active. activity change, negative = inhibition, % at 57.5 µM; in the data active = activity change below about -60%; inconclusive = no clear call, values can overlap the other calls; inactive = above about -39%
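Compounds were evaluated in HFFs infected with an HCMV luciferase reporter virus (MOI 1 PFU/cell). Luciferase in lysates collected 72 h post infection served as the replication measure.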
LASV entry inh – inhibitors of Lassa virus binding or cell entry. Potency, µM (series often up to 37.9 µM), for inactives: at the highest dose activity change, negative = inhibition, hits mostly inhibitors. AID 540256. 300,000 tested, 1.2% active. Lassa virus pseudotype entry inhibition, cell reporter; calls by dose curve; tested in HEK293 cells; also: potency is read from the fitted curve at half-maximal effect; nearly all actives have a fitted effect of over 50% in size
An asterisk follows results filed as active; ! = repeats disagree; [ ] = remark or other dose. Unless noted, calls follow the shape of the dose curve; as a rule, active = well fitted curve in the direction sought with a large enough effect; inconclusive = small, poorly fitted or top-dose-only effect, or another doubt; inactive = no such curve, though single readings can be large; an effect the other way counts as inactive or inconclusive. % is scaled to controls: 0 for no effect and ±100 for the full control effect.

`OC(CN1CCN(Cc2ccc3c(c2)OCO3)CC1)c1c[nH]c2ccccc12` (centres undefined) gave Marburg entry inh -28%, FBPA Giardia inh 3%, HCV inh inconclusive, FMDV antiviral 0%, HCMV inh -88* and LASV entry inh inconclusive.
CCSC[C@H](NC(=O)[C@H](C)NC(=O)[C@@H](N)Cc1ccc(O)cc1)C(=O)N[C@@H](CC(=O)O)C(=O)N[C@H](C(=O)N[C@@H](C)C(=O)N[C@H](C(=O)N[C@@H](CSCC)C(=O)N[C@H](C(=O)N[C@H](C(=O)N[C@@H](Cc1cnc[nH]1)C(=O)N[C@@H](CCCNC(=N)N)C(=O)N[C@@H](CC(C)C)C(=O)N[C@@H](C)C(=O)NCC(=O)N[C@@H](CC(C)C)C(=O)N[C@@H](CC(C)C)C(=O)N[C@@H](CO)C(=O)N[C@@H](CCCNC(=N)N)C(=O)N[C@@H](CO)C(=O)NCC(=O)NCC(=O)N[C@H](C(=O)N[C@H](C(=O)N[C@@H](CCCCN)C(=O)N[C@@H](CC(N)=O)C(=O)N[C@@H](CC(N)=O)C(=O)N[C@@H](Cc1ccccc1)C(=O)N[C@H](C(=O)N1CCC[C@H]1C(=O)N[C@H](C(=O)N[C@@H](CC(N)=O)C(=O)N[C@H](C(=O)NCC(=O)N[C@@H](CO)C(=O)N[C@@H](CCCCN)C(=O)N[C@@H](C)C(=O)N[C@@H](Cc1ccccc1)C(N)=O)C(C)C)[C@@H](C)O)C(C)C)C(C)C)C(C)C)[C@@H](C)O)C(C)C)[C@@H](C)O)[C@@H](C)O was read as FBPA Giardia inh -1%.
`O=C(Nc1cccc(Cl)c1)C1C2CCC3C(CCC21)C3(Cl)Cl` (centres undefined) gave Marburg entry inh inconclusive, FBPA Giardia inh -9%, HCV inh inconclusive, FMDV antiviral 40µM*, HCMV inh -10 and LASV entry inh inconclusive.
CCOc1ccc(C(=O)Nc2nnc(C3=COCCO3)o2)cc1 was read as Marburg entry inh 10%, HCV inh inconclusive, FMDV antiviral 2%, HCMV inh -19 and LASV entry inh -4%.
Screening CC(=O)Nc1ccc(NC(=O)c2cc([N+](=O)[O-])cc([N+](=O)[O-])c2)cc1 returned Marburg entry inh 5%[46.1 µM], FBPA Giardia inh -1%, HCV inh -1%, FMDV antiviral -11%, HCMV inh -29 and LASV entry inh -1%[46.1 µM].
`OCC1(CCCc2ccccc2)CCN(Cc2ccc(F)cc2)CC1` gave Marburg entry inh inconclusive, FBPA Giardia inh 6%, HCV inh 4%, FMDV antiviral -5%, HCMV inh -36 and LASV entry inh -29%.
`CCN1C(=O)/C(=C\c2ccco2)C(C(=O)OC)=C1C` gave Marburg entry inh -22%, FBPA Giardia inh 1%, HCV inh 13µM*, FMDV antiviral -11%, HCMV inh 27 and LASV entry inh -2%.
For Cc1cnn(-c2nc(-c3cccs3)cc(C(F)(F)F)n2)c1 the results were Marburg entry inh 1%, FBPA Giardia inh -1%, HCV inh 10µM*, FMDV antiviral inconclusive, HCMV inh -25 and LASV entry inh 7%.
COc1cccc(CC2(CO)CCN(Cc3cnc(N4CCOCC4)s3)CC2)c1 was read as Marburg entry inh inconclusive, FBPA Giardia inh 3%, HCV inh inconclusive, FMDV antiviral inconclusive, HCMV inh -24 and LASV entry inh 14%[46.1 µM].
For COCCNC(=O)c1c(NC(=O)c2cc(=O)c3cc(C)cc(C)c3o2)sc2c1CCCC2 the results were Marburg entry inh 2%[46.1 µM], FMDV antiviral -1%, HCMV inh 4 and LASV entry inh 21%[46.1 µM].
CN(C)S(=O)(=O)c1cccc(NC(=O)c2ccc(N3CCCC3=O)cc2)c1 was read as HCV inh 22µM*, FMDV antiviral -20% and HCMV inh 9.
`NC(=O)c1c(NC(=O)c2cccs2)sc2c1CCCCCC2` gave Marburg entry inh inconclusive, FBPA Giardia inh 1%, HCV inh 10µM*, HCMV inh 9 and LASV entry inh inconclusive.
Screening C[C@@H]1C(=O)O[C@@H]1[C@@H](C)CO[Si](c1ccccc1)(c1ccccc1)C(C)(C)C returned FBPA Giardia inh 0%.
O=c1oc2ccccc2cc1-c1csc(Nc2nc3ccc(F)cc3s2)n1 was read as Marburg entry inh 7%, FBPA Giardia inh -9%, HCV inh -4% and LASV entry inh 1%.
Cc1ccccc1-c1ncc(CN2CCC(CO)(CCCc3ccccc3)CC2)cn1 was read as FBPA Giardia inh -6%, HCV inh inconclusive, FMDV antiviral -30% and HCMV inh -64*.
For COC(=O)CC1c2ccccc2C(Cc2ccc(OC)cc2)C(C)N1C(=O)OC (centres undefined) the results were Marburg entry inh inconclusive and FBPA Giardia inh 4%[12.9 µM].
`C=C(C)CCN1C(=O)NC(c2ccccc2)C(C(C)=O)=C1C` (centres undefined) gave Marburg entry inh 7%[14.2 µM] and LASV entry inh inconclusive.
Screening Cc1c(Cl)cccc1NC(=S)NC1CCN(Cc2ccccc2)CC1 returned Marburg entry inh 16µM*, FBPA Giardia inh 4%, HCV inh inconclusive, FMDV antiviral 0%, HCMV inh -91* and LASV entry inh inconclusive.
CCCCNC(=O)CCn1nc(-c2ccccc2)c2ccccc2c1=O was read as FBPA Giardia inh 15%, HCV inh inconclusive and FMDV antiviral 14%.
For Cc1ccc(C)c(C(=O)N2CCC(c3nc4c(nnn4Cc4ccccc4)c(=O)[nH]3)CC2)c1 the results were Marburg entry inh -25%[46.1 µM], FMDV antiviral inconclusive, HCMV inh 30 and LASV entry inh inconclusive.
O=C(CN1CCCC1c1cccs1)Nc1cc(S(=O)(=O)N2CCCCC2)ccc1Cl (centres undefined) was read as HCV inh 5µM*, FMDV antiviral inconclusive and HCMV inh inconclusive.
`COc1ccc2[nH]c(C(=O)N3CCc4ccccc4C3)c(C)c2c1` gave FBPA Giardia inh -12%, HCV inh 11µM*, FMDV antiviral 19% and HCMV inh -37.
Cc1ccc(C(=O)N(Cc2cc3cc4c(cc3nc2N2CCOCC2)CCC4)CC2CCCO2)cc1 (centres undefined) was read as FMDV antiviral 25%.
For COc1ccc(/C=N/NC(=O)c2sccc2C)c2ccccc12 the results were HCV inh 14%, FMDV antiviral 35% and HCMV inh -62*.
`c1ccc(-c2nc(-c3cccs3)c(NC3CCCCC3)o2)cc1` gave Marburg entry inh -19%[14.2 µM] and FBPA Giardia inh 0%.
Screening CNC1=C(Cl)C(=O)c2ccncc2C1=O returned FBPA Giardia inh 22%.
Screening CC(C)COC(=O)c1ccc2c(c1O)C(=O)c1ccccc1C2=O returned Marburg entry inh inconclusive, FBPA Giardia inh inconclusive, HCV inh inconclusive, FMDV antiviral 31%, HCMV inh -21 and LASV entry inh inconclusive.
For CCOC(=O)c1nn(-c2ccc3c(c2)OCO3)cc1O the results were Marburg entry inh -24%, FBPA Giardia inh -1%, HCV inh -1%, FMDV antiviral 46%, HCMV inh -101* and LASV entry inh 17%.
`COc1ccc(NC(=O)c2cccn(Cc3ccc(Cl)cc3)c2=O)c(OC)c1` gave FMDV antiviral inconclusive, HCMV inh -70* and LASV entry inh inconclusive.
COc1cc2c3cc1Oc1cc(ccc1O)C[C@@H]1c4c(cc(OC)c(O)c4Oc4ccc(cc4)C[C@H]3N(C)CC2)CCN1C was read as Marburg entry inh 1.8µM*, FBPA Giardia inh -16%, HCV inh 7.9µM*!, FMDV antiviral -26%, HCMV inh -10 and LASV entry inh inconclusive.
For COc1ccc(CCN2C(=O)/C(=C\c3ccco3)SC2=S)cc1OC the results were Marburg entry inh -3%, FBPA Giardia inh inconclusive, HCV inh -18%, FMDV antiviral inconclusive, HCMV inh -96* and LASV entry inh 2%.
`COc1ccccc1C(=O)Nc1nnc(S(=O)(=O)N(C)c2ccc(Cl)cc2)s1` gave FMDV antiviral 37%, HCMV inh 6 and LASV entry inh 0%[46.1 µM].
For Cc1cccc(-n2ncc3c(N4CCCC(C)C4)ncnc32)c1 (centres undefined) the results were FMDV antiviral 25µM*, HCMV inh -35 and LASV entry inh -22%[46.1 µM].

Screens (PubChem BioAssay)
